According to the supplement of paper PMC13094657:
Where a name gives a salt, the structure may show the parent alone. ± gives the standard deviation of the averaged measurements.

What was measured:
MDA-MB-231 [1] = assay: cell viability relative to vehicle unstimulated control (fraction); higher = more viable cells; conditions: pre-treatment time: 18 h then 24 h IFNg/TNF
MDA-MB-231 [2] = assay: kynurenine production, fold change vs DMSO IFNg/TNF control; higher = more kynurenine produced (less inhibition); conditions: pre-treatment time: 18 h then 24 h IFNg/TNF
Summary of the method: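 After trichloroacetic acid and p-dimethylaminobenzaldehyde treatment, supernatants were read at 492 nm, with 0–100 μM standards. These came from MDA-MB-231 cells (7 × 10^4/well, 96-well plates) pre-treated 18 h with natural products in 0.1% DMSO and then exposed 24 h to IFNγ (1 U/ml) and TNF (6.25 ng/ml) at 37°C. Values for kynurenine production are fold changes over same-plate cytokine-stimulated vehicle wells, averaged over duplicate plates in the first screening round.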
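Throughout, for cell viability relative to vehicle unstimulated control: viability of the cells left after supernatant collection, read with Deep Blue dye added for 4 h, as absorbance at 570 nm minus 600 nm.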

Structure (SMILES) | cell viability (MDA-MB-231 [1]) | kynurenine production (MDA-MB-231 [2])
CC(=O)OC(C)(C)/C=C/C(=O)[C@](C)(O)[C@H]1[C@H](O)C[C@@]2(C)[C@@H]3CC=C4[C@@H](C=C(O)C(=O)C4(C)C)[C@]3(C)C(=O)C[C@]12C [Cucurbitacin E] (compound dose: 10 uM) | 0.52 ± 0.0012 | 0.19 ± 0.034
CC(=O)O[C@@H]1[C@H]2[C@@H](OC(=O)Cc3ccccc3)[C@@H](C)C[C@]2(OC(C)=O)C(=O)/C(C)=C/[C@@H]2[C@H](CC[C@]13CO3)C2(C)C [Euphorbia Factor L1] (compound dose: 10 uM) | 0.909 ± 0.045 | 1.11 ± 0.0098
CC(C)=CCC[C@@](C)(O)[C@H]1CC[C@]2(C)[C@@H]1[C@H](O)C[C@@H]1[C@@]3(C)CC[C@H](O)C(C)(C)[C@@H]3[C@@H](O[C@@H]3O[C@H](CO)[C@@H](O)[C@H](O)[C@H]3O)C[C@]12C [(20R)-Ginsenoside Rh1] (compound dose: 10 uM) | 0.9611 ± 0.0044 | 0.887 ± 0.031
CC(=O)OC[C@]12[C@H](OC(C)=O)[C@H](OC(C)=O)[C@@H]3[C@@H](OC(C)=O)[C@@]14O[C@@]3(C)COC(=O)c1cccnc1CCC(C)C(=O)O[C@@H]([C@H](OC(=O)c1ccco1)[C@@H]2OC(C)=O)[C@]4(C)O (some centres undefined) [Wilforgine] (compound dose: 10 uM) | 1.02 ± 0.14 | 1.04 ± 0.077
CC(=O)O[C@@H]1[C@H]2[C@@H](OC(=O)Cc3ccccc3)[C@@H](C)C[C@]2(OC(C)=O)C(=O)/C(C)=C/[C@@H]2[C@H](CC[C@]13CO3)C2(C)C [Euphorbia factor L1] (compound dose: 10 uM) | 1.12 | 1.07 ± 0.11
CC(C)C1=CC(=O)[C@@](C)(C2[C@H](O)C[C@@]3(C)[C@@H]4CC=C5[C@@H](CC[C@@H](OC6OCC(O)C(O)C6OC6OC(C)C(O)C(O)C6O)C5(C)C)[C@]4(C)C(=O)C[C@]23C)O1 (some centres undefined) [Picfeltarraenin IA] (compound dose: 10 uM) | 0.9887 ± 0.0091 | 0.901 ± 0.11
CN1[C@@H]2C[C@@H](OC(=O)[C@H](CO)c3ccccc3)C[C@H]1[C@@H]1O[C@@H]12 [Scopolamine hydrobromide] (compound dose: 10 uM) | 0.983 ± 0.025 | 0.811 ± 0.067
